Hit rate of the full screen: of about 53,000 compounds, about 900 (1.7%) showed an effect of 50% or more. The full list was thinned out, with strong results kept by preference.
test system: Mycobacterium tuberculosis; assay: Cornell - Phenotypic assay to identify agents that inhibit growth of Mycobacterium tuberculosis; type: functional; design: scale not given: direction of the effect not stated beside the values; details: 10 mM as filed; unlikely as a test dose

Structure (SMILES)	Percent Effect [%]
COCC1c2c(cnn2C)CCN1Cc1ccsc1 (stereo not drawn)	24.96
O=C1CC(c2ccsc2)c2sc(C(=O)O)c(-c3ccccc3)c2N1 (stereo not drawn)	-23.75
CC(=O)Nc1nc(C(=O)NC(C)c2cccnc2)cs1 (stereo not drawn)	-20.46
O=C(O)C(F)(F)F.O=C(O)C(F)(F)F.O=C(O)c1c(-c2cccnc2)ncc2c1CCN(Cc1ccccn1)C2	-51.27
CCn1cc(S(=O)(=O)NC(=O)CCc2c[nH]c3ccccc23)cn1	53.27
COc1ccc(CN2CCN(c3ncc(Cl)cn3)CC2)cc1	15.9
Cc1nc([C@@H]2C[C@@H]3CCN(C(=O)Cc4cccs4)C[C@H]3O2)no1	53.11
COCCOc1ccc(NCc2cccc3cn[nH]c23)cn1	0.8667
Cc1[nH]/c(=N/C(=O)Cn2nc(N3CCOCC3)ccc2=O)sc1C	-3.782
Cl.Cl.O=C1NC2(CCNCC2)CC1c1ccncc1 (stereo not drawn)	-12.16
N#Cc1c(Cl)nsc1NCc1ccc(N2CCCC(C(N)=O)C2)cc1 (stereo not drawn)	80.86
CSCCC(=O)N1CCCC(c2ncc[nH]2)C1 (stereo not drawn)	7.779
CCc1noc(CN(CCC2CCCCC2)CC(N)=O)n1	4.193
CC(=O)N1CCN(Cc2ccc(OCc3nccn3C)cc2)CC1	-16.77
CCn1cncc1CN1CCc2nc3sccc3c(=O)n2CC1	47.13
O=C(NCCN1CCC(c2cccs2)CC1)Nc1cccs1	107.5
CO[C@@H]1CCN(Cc2ccccn2)[C@@H]2CN(Cc3ccco3)C[C@@H]21.O=C(O)C(F)(F)F.O=C(O)C(F)(F)F.O=C(O)C(F)(F)F	-14.11
O=C(c1cccnc1)N1CCc2[nH]nc(Nc3ccccc3)c2C1	46.76
Cc1nn(C)c(N(C)C)c1CNCc1ccnn1C	46.97
COC(=O)c1ccc(N2CCC(C(O)c3ccccc3)CC2)nn1 (stereo not drawn)	106
O=C(NCC1CC1)C1CCC2(CCN(C(=O)c3ccoc3)CC2)O1 (stereo not drawn)	-8.481
COCCN1CC2(CCN(Cc3ccco3)CC2)c2ccccc21	57.89
CN(C)Cc1cc(C2CCCCN2S(=O)(=O)c2cccc(Cl)c2)nn1C.Cl (stereo not drawn)	9.135
CCC(Nc1nc(C(C)C)nc2c1cnn2C)c1ccncc1 (stereo not drawn)	25.2
Cc1nn(C)c(C)c1-c1ccc(=O)n(C(C)C(=O)NC2CC2)n1 (stereo not drawn)	11.69
COc1cccc(C2CC(=O)Nc3nc(N4CCOCC4)sc32)c1OC (stereo not drawn)	84.05

Structure (SMILES)	Percent Effect [%]
Cc1ccc(CN2CCC3(C2)C(=O)N(CC(N)=O)c2ccccc23)s1 (stereo not drawn)	3.211
CCC(O)Cn1nc(-c2ccc(C(=O)O)cc2)cc1-c1ccc(F)cc1 (stereo not drawn)	43.49
COc1ccc(-c2nc(CCNCc3ccncc3)co2)cc1	44.79
Cc1cc(OCC(=O)NS(=O)(=O)c2c(C)noc2C)ccc1Cl	39.96
Cn1cc(NC(=O)N2CCC(CN3CCCC3)CC2)ccc1=O	1.194
Cc1ccc(S(=O)(=O)NC2=NCN(CCc3cccs3)CN2)cc1	-5.965
CC(CCc1ccco1)NC(=O)Nc1cc(C(F)(F)F)c[nH]c1=O (stereo not drawn)	102.9
COCCCNC(=O)N1CCN(C(=O)c2nsc3ccccc23)CC1	12.5
CNC(=O)[C@@H]1CN(C(=O)C2CCC2)C[C@H]1c1ccnc(N2CCCC2)n1.Cl	54.39
COc1ccc(N2CCN(C(=O)COc3c(C)occc3=O)CC2)cc1	55.27
COCCN1CCC2(CC1)CN(C(=O)Cc1cccnc1)CCO2.O=C(O)C(F)(F)F.O=C(O)C(F)(F)F	26.19
C/N=C1\c2cc3cc(OC)ccc3n2CCN1Cc1ccccc1.O=C(O)C(F)(F)F	22.23
CCC(=O)Nc1ccc(F)c(S(=O)(=O)NC(C)(C)C)c1	-2.357
CN(Cc1nnc(C2CC2)n1C)C1CCN(Cc2ccccc2)C1 (stereo not drawn)	104.3
c1ccc(CCN2CC(n3cccn3)C2)nc1	-9.048
Cc1cc(C)n(C2CN(CC(=O)N(C)Cc3ccco3)C2)n1	-1.246
Cc1cc(NCc2ccccc2)nc2[nH]nc(N)c12	99.95
Cc1nn(CC(C)C)cc1S(=O)(=O)N(C)Cc1nonc1C	22.09
CN1C(=O)COc2cc(NC(=O)CCc3nc4cccnc4[nH]3)ccc21	11.88
COC(=O)Cn1ccc(NS(=O)(=O)c2ccc3c(c2)CCC3)n1	-1.96
Cc1cc(NCCNS(C)(=O)=O)nc2cc3c(cc12)CCC3	-25.91
CC(c1nc(C2CC2)no1)N1CCN(Cc2ccccc2)CC1 (stereo not drawn)	2.279
CCc1ccc2c(C3CN(S(C)(=O)=O)C3)ncn2c1	13.01
CN(C(=O)C1(C#N)CCCCC1)c1nccs1	17.67
Cc1nc(C)c(CCN2CCC(Oc3ccccc3F)CC2)s1	50.26
CC(NC(=O)Nc1nccs1)C(=O)NC1CCCC1 (stereo not drawn)	13.09

Structure (SMILES)	Percent Effect [%]
CNC(=O)c1cc(NC(=O)Nc2cnn(CC(C)C)c2)ccc1F	69.74
CC(C)C(NC(=O)c1nc(N2CCOCC2)ncc1Cl)c1cccs1 (stereo not drawn)	19.79
CCc1n[nH]c(C(=O)NCCn2nccc2C)c1C	-14.26
CC(=O)N1CCC(C(=O)N2CCC2c2nc(-c3ccc(C)s3)no2)CC1 (stereo not drawn)	-6.67
Cc1cc(NCc2cccc(C#N)c2)ccc1C(N)=O	38.13
CC(C)Nc1cc(-c2c[nH]nc2C2CCN(C(=O)C3CCC3)C2)ccn1 (stereo not drawn)	58.28
CN(C)c1cc2c(nn1)CCN(C(=O)C1CCc3ccccc31)C2 (stereo not drawn)	-36.17
Cc1ccc(OCC(=O)Nc2cc(C(=O)O)cc(S(C)(=O)=O)c2)cc1C	18.88
CNC(=O)CS(=O)(=O)NC1CCC(C)CC1 (stereo not drawn)	-17.27
CNc1cccc(C2CN(C(=O)c3c[nH]cn3)CCO2)n1 (stereo not drawn)	6.6
NC(=O)CN1CCC(c2csc(Nc3cnccn3)n2)CC1	53.63
COC1(CNC(=O)CCCc2ccccc2)CCSC1 (stereo not drawn)	-5.448
Nc1ncc(-c2ccc(F)cc2)c(C2CCCNC2)n1 (stereo not drawn)	2.627
CN(C)c1ncc(CN2CCC(O)(c3ccccc3F)CC2)cn1.O=C(O)CC(O)(CC(=O)O)C(=O)O	6.266
CC(C)c1ncc(CN2CCCC2c2[nH]ncc2C(=O)N(C)C)cn1 (stereo not drawn)	-22.16
COc1ccc(NC(=O)Cn2nc(C)c(C)cc2=O)c(OC)c1	11.71
CC(C)c1ncc2c(n1)CN(Cc1nc(-c3cccs3)no1)CC2	53.42
Cc1ccc(OCCCNC(=O)C2(C)CC(=O)N3C=CC=CC3=N2)cc1 (stereo not drawn)	45.74
Cc1nccn1Cc1nnc(C2CCCN(c3ncccn3)C2)n1C (stereo not drawn)	-33.54
Cc1cc2c(cc1Cl)C=CC1(CCN(C(=O)N3CCOCC3)CC1)O2	23.79
Cc1nc(CN2CCC3(CC2)NC(=O)CC3c2ccncc2)cs1.O=C(O)C(F)(F)F.O=C(O)C(F)(F)F (stereo not drawn)	21.18
CSC(C)C(=O)N1CCCN(Cc2nccn2C)CC1 (stereo not drawn)	-38.31
CN1CC(Nc2nc3c(cnn3C(C)(C)C)c(=O)[nH]2)CCC1=O (stereo not drawn)	12.63
COc1ccc(Oc2cncc(C3CCCN3C(C)=O)n2)cc1 (stereo not drawn)	-6.062
O=C(c1cc(-n2cccn2)ccn1)N(CC1CCC1)CC(F)(F)F	16.8
O=C(c1cc(C2CC2)on1)N1CCC(Oc2ncccc2Cl)CC1	82.03

Structure (SMILES)	Percent Effect [%]
NC(=O)C1CCCN1C(=O)c1cc(C2CC2)nc2ccc(F)cc12 (stereo not drawn)	-27.79
CCOc1cccc(COC(=O)c2cc(Cl)ccn2)n1	14.29
Cc1noc(C)c1S(=O)(=O)N1CCc2nc(C3CCNCC3)ncc2C1.Cl	6.846
c1nc(CCNc2nc(C3CC3)nc3c2CCNCC3)c[nH]1	8.345
CN(Cc1cccc(F)c1)Cc1nc2c(cnn2C)c(=O)[nH]1	-23.35
CN(CCOc1ccccc1F)C1CCOC1=O (stereo not drawn)	-18.35
Cc1cccc(CS(=O)(=O)c2nnc([C@@H](N)Cc3ccccc3)o2)c1.Cl	-11.8
COc1nccnc1-c1cc(NC2CCNCC2)nc2[nH]ccc12	48.16
Cc1nn(C2CCS(=O)(=O)C2)c(O)c1CCc1ccccc1 (stereo not drawn)	6.158
CCc1ncc(C(=O)N(C)C(C)c2ccc3c(c2)OCCO3)cn1 (stereo not drawn)	-2.31
Cc1nc(-c2cccc(N3CCC(N4CCCC4)CC3)c2)cs1	50.87
COCC(C)NC(=O)CCSc1ccc(F)cc1 (stereo not drawn)	-22.42
CC(C)(C#N)C(=O)Nc1nccn1Cc1ccc(Br)cc1	15.16
Cc1cc(C(=O)Nc2cccn(Cc3ccc(F)cc3)c2=O)no1	24.65
COCc1cccc(NC(=O)N(C)Cc2ncc(C)c(OC)c2C)c1	-1.951
CC(NC(=O)NCCCn1cccn1)c1ccccn1 (stereo not drawn)	-6.373
Cn1ncc2ccc(C3CCCN(Cc4cccs4)C3)nc21 (stereo not drawn)	-1.871
CCC1CN(CCCO)c2ccccc2O1 (stereo not drawn)	66.97
Cc1cnn(C2CCCN(C(=O)c3ccnc(-n4cncn4)c3)C2)c1 (stereo not drawn)	-11.26
COCc1nc(C(=O)N2CCCC2c2noc(C)n2)cs1 (stereo not drawn)	-28.82
OCC1(Cc2ccc(Cl)cc2)CCN(Cc2ccccc2O)CC1	19.16
COc1ccc2cc(NC(=O)CCNc3ncccn3)cnc2c1	-7.502
c1ccn(Cc2nnc3n2CCCN(c2cnccn2)C3)c1	-17.01
CCCC(=O)N1CCOC2(COCCN(CC(=O)NC)C2)C1.O=C(O)C(F)(F)F (stereo not drawn)	6.771
FC(F)(F)c1cc(-c2cccs2)nc(N2CCN3CCCC3C2)n1 (stereo not drawn)	24.42

Source: ChEMBL document CHEMBL3988442, “University of Dundee, Small-Polar-MMV Screening Library” (2021)
